HCV inh: inhibitors of hepatitis C virus infection | Huh7.5.1 HCVcc-Cre infection, luciferase reporter, 44 h | Potency, µM (doses to about 41.8 µM), for inactives: top-dose activity change, negative = inhibition, usual class: inhibitors | hit rate 3.4% among 340,000 | AID 651820; active = well fitted inhibition curve with a large enough effect; inconclusive = small, poorly fitted or top-dose-only effect, or another doubt; inactive = no such curve, though single readings can be large or run the other way; also: potency is read from the fitted curve at half-maximal effect
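HCVcc-Cre virus at an moi near 0.5 was added right after compound to cells cultured 4 h from seeding (1,000 cells/well). Luciferase activity was determined 44 h later, 15 min after substrate addition at RT.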
FMDV antiviral: foot and mouth disease virus antiviral activity; AID 1159524; hit rate 1.2% among 410,000; FMDV antiviral cell-based qHTS; Potency, µM (top dose mostly 57.9 µM), inactives show top-dose activity change, negative = inhibition, usual class: inhibitors; calls by dose curve; tested in HEK293T cells; also: read-out not given here; potency is read from the fitted curve at half-maximal effect; nearly all actives have a fitted effect of over 45% in size
HCMV inh: inhibitors of human cytomegalovirus. activity change, negative = inhibition, % at 57.5 µM. HFF cells, HCMV-luciferase reporter, 72 h; active compounds read low. hit rate 4.5% among 410,000; in the data active = activity change below about -60%; inconclusive = no clear call, values can overlap the other calls; inactive = above about -39%
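Steps: HFFs plated, 16 h 37C; compounds added; HCMV-luciferase added to MOI 1 PFU/cell; 72 h 37C; OneGlo reagent, 5 min room temperature; luminescence read, normalized to controls.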
Lassa entry inh: inhibitors of Lassa virus binding or cell entry; Lassa virus pseudotype entry inhibition, cell reporter; Potency, µM (top dose mostly 37.9 µM), for the others: top-dose activity change, negative = inhibition, most hits filed as inhibitors; hit rate 1.2% among 300,000; AID 540256; calls by dose curve; tested in HEK293 cells; also: potency is read from the fitted curve at half-maximal effect; nearly all actives have a fitted effect of over 50% in size
MARV entry inh: inhibitors of Marburg virus binding or cell entry. Marburg virus pseudotyped entry inhibition, cell reporter. Potency, µM (top dose mostly 37.8 µM), without a hit: at the highest dose activity change, negative = inhibition, most hits filed as inhibitors. hit rate 1.8% among 300,000; calls by dose curve; tested in HEK293 cells; also: potency is read from the fitted curve at half-maximal effect
* hit, by the source's call; ? = inconclusive; . = not tested or not shown; [ ] = remark or other dose. Rows were chosen to be rich in hits. Some 7.9% of all compounds tested hit in one or more screens of this group. % is scaled to controls: 0 for no effect and ±100 for the full control effect.

SMILES	HCV inh	FMDV antiviral	HCMV inh	Lassa entry inh	MARV entry inh
Cc1ccc(C)c(CN2C(=O)c3ccccc3S(=O)(=O)c3ccc(C(=O)N(C)C4CCCCC4)cc32)c1	.	20%	-76*	-22%[46.1 µM]	?
COc1ccc(N(CC(=O)N2CCN(c3ccc(Cl)cc3)CC2)S(=O)(=O)c2c(C)n[nH]c2C)cc1	?	-1%	-73*	?	?
COCCCNC(=O)C[C@H]1C[C@H](C(=O)N2CCOCC2)[C@@]2(C)c3[nH]c4cc(CCC(=O)N(C)C)ccc4c3CCN2C1=O	12%	-11%	24	.	.
O=C(Nc1ccccc1-c1nc2ccccc2s1)c1ccc(F)cc1	.	-14%	13	?	3%[46.1 µM]
COc1ccc(C)cc1NC(=O)C(=O)NCCc1sc(-c2ccc(Cl)cc2)nc1C	.	-3%	22	9%[46.1 µM]	.
Nc1c(C(=O)Nc2ccc(S(=O)(=O)N3CCCC3)cc2)sc2nc3cc4c(cc3cc12)CCC4	?	26%	?	?	?
Cc1cc(N2CCC(C)CC2)c(F)cc1[N+](=O)[O-]	0%	1%	-12	0%	0%
Cc1ccc(N(CC(=O)N2CCN(c3ccc(Cl)cc3)CC2)S(=O)(=O)c2c(C)nn(C)c2C)cc1	.	-13%	3	0%[46.1 µM]	-1%[46.1 µM]
COCCN1C(=O)CC[C@@]23C1=NC(C(=O)OC)=C(C(=O)OC)[C@@H]2N(Cc1ccccc1)c1ccccc13	.	.	.	.	-9%[14.2 µM]
Cn1cnc([N+](=O)[O-])c1Sc1nc(N)nc2c1ncn2C1OC(CO)C(O)C1O (stereo unspecified)	-25%	?	-76*	2.8µM*	?
COC(=O)CNC(c1ccccc1)c1cc(Cl)ccc1NC(=O)c1cccc(Cl)c1 (stereo unspecified)	-25%	0%	31	9%	10µM*
Cc1ccccc1-n1nnnc1SCC(C)C	?	1%	-36	13%	8%[46.1 µM]
CCn1cc([N+](=O)[O-])c(C(=O)N2N=C(c3cccc4ccccc34)CC2c2ccccc2O)n1 (stereo unspecified)	11µM*	?	33	?	?
COc1ccc(CCC(=O)NNC(=O)Nc2ccc(C(C)=O)cc2)cc1	3%	24%	11	0.71µM*	6%
COc1ccc(NC(=O)c2cc(-c3ccc(F)cc3OC)n[nH]2)c(OC)c1	.	-23%	41	.	.
COc1cc(CN=C(C)c2c(O)n(C3CCCCC3)c(=O)[nH]c2=O)cc(OC)c1	10µM*	?	65	?	-27%[46.1 µM]
CN1CCCC(C(=O)Nc2cccc(Cl)c2)CC1 (stereo unspecified)	.	-16%	-9	.	.
Cc1cccc(N=C2c3cc([N+](=O)[O-])ccc3-c3c2cc([N+](=O)[O-])cc3[N+](=O)[O-])c1	7.1µM*	?	16	-30%	?
O=c1nc(N/N=C/c2ccccn2)cn[nH]1	?	13%	80	3.5µM*	?
O=C(OCc1cc(=O)n2cc(Br)ccc2n1)C1COc2ccccc2O1 (stereo unspecified)	13%	3%	-65*	19%	14%
Cc1ccc(C(=O)Nc2cccc([N+](=O)[O-])c2)cc1S(=O)(=O)Nc1cccc(C(=O)O)c1	0%	32%	-26	14%	-2%[46.1 µM]
O=C(Nc1ccccc1N1CCCCC1)c1ccc([N+](=O)[O-])o1	?	-16%	-32	?	-16%
C=C(C)C(=O)OC1(C(F)(F)F)Oc2cc(C)ccc2NC1=O (stereo unspecified)	8%	-29%	-95*	-20%	?
O=C(COc1ccc(S(=O)(=O)N2CCOCC2)cc1Cl)NC1CCCCC1	13%	-8%	8	-20%	3%
CCN1CCN(c2cc(C)c3cc(NC(=O)c4ccc(OC)c(OC)c4)ccc3n2)CC1	11µM*	9%	?	-1%[46.1 µM]	?
SMILES	HCV inh	FMDV antiviral	HCMV inh	Lassa entry inh	MARV entry inh
Cc1onc(-c2ccccc2Cl)c1C(=O)NCc1nc(-c2ccc(C(F)(F)F)cc2)no1	?	?	-31	10µM*	?
CCOC(=O)c1ccc(NC(=O)NC2CC3CCC(C2)N3)cc1 (stereo unspecified)	18µM*	-10%	-27	.	.
CCCCCC(=O)N/N=C/c1ccc([N+](=O)[O-])o1	?	-11%	-23	?	?
CC1CCCN(C(=O)CCNS(=O)(=O)c2ccc(Br)cc2)C1 (stereo unspecified)	36%	-5%	-7	-7%	2%
CC1Sc2ccc(S(=O)(=O)N(C)Cc3ccccc3)cc2NC1=O (stereo unspecified)	?	28µM*	?	?	-1%[46.1 µM]
Cc1cc(C)n(S(=O)(=O)c2ccccc2[N+](=O)[O-])n1	4%	-21%	-60*	1%[46.1 µM]	0%[46.1 µM]
O=C(NNC(=O)c1ccccc1O)c1ccc(S(=O)(=O)Nc2ccccc2)cc1	?	33%	-30	?	?

Screening data deposited in PubChem BioAssay by National Center for Advancing Translational Sciences (NCATS).
